{"source": "the supplement of paper PMC3334620", "note": "Over roughly 33,000 sequences, “E-score (-0.5 to 0.5)” has its median near -0.011; the highest 2% begin near 0.28. The full list was thinned out, with the highest values kept by preference.", "data": [{"biological_target": "T1, Gcr1 (UniProt P07261)", "T1 sequence": "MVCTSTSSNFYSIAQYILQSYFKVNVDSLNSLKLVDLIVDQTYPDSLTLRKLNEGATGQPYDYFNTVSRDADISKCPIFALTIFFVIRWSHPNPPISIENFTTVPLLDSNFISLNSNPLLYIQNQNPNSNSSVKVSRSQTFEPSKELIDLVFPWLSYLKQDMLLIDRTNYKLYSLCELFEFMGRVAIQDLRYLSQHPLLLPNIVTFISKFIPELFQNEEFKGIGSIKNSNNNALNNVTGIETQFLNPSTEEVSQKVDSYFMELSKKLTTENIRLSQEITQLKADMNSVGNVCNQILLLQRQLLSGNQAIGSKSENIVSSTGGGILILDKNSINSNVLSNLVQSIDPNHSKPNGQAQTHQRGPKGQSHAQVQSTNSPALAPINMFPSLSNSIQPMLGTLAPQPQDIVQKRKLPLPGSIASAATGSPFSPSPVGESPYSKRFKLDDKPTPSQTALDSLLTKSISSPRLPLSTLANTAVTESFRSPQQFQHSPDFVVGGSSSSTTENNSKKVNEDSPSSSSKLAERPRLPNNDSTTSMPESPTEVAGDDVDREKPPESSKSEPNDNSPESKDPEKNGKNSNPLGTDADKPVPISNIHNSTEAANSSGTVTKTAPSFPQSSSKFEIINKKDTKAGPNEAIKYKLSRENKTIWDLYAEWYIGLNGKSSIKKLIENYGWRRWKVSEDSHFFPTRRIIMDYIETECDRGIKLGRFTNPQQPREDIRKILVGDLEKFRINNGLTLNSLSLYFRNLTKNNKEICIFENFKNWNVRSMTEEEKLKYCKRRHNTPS", "experiment": "PBM E-score (8-mer binding enrichment) (E-score (-0.5 to 0.5)); higher = stronger / more preferred TF binding", "settings": "protein concentration: 100 nM; construct: GST-full length", "in_short": "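Bound GST-tagged yeast transcription factors, applied at about 100-200 nM to double-stranded universal all-10-mer Agilent arrays, were detected with fluorescent anti-GST. Scans were normalised with masliner. A modified Wilcoxon-Mann-Whitney statistic, the E-score, was assigned to each ungapped eight-base word pooled with its reverse complement by the Universal PBM Analysis Suite.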", "values": [{"sequence": "CCTTGATA", "PBM E-score": -0.0119}, {"sequence": "GGCAAACA", "PBM E-score": -0.14}, {"sequence": "CTCAATCA", "PBM E-score": 0.119}, {"sequence": "CCGGTTGC", "PBM E-score": 0.317}, {"sequence": "GATGCCGC", "PBM E-score": 0.267}, {"sequence": "ATGGTTGC", "PBM E-score": 0.274}, {"sequence": "ATCTATGA", "PBM E-score": -0.0683}, {"sequence": "CCGGAACA", "PBM E-score": -0.0359}, {"sequence": "CCGCGCAG", "PBM E-score": -0.219}, {"sequence": "AATTAGGC", "PBM E-score": 0.327}, {"sequence": "ACACTTAG", "PBM E-score": -0.0488}, {"sequence": "CTGGCTGA", "PBM E-score": -0.225}, {"sequence": "GGCAGCTA", "PBM E-score": 0.318}, {"sequence": "GCCCGGCA", "PBM E-score": -0.0489}, {"sequence": "CCGGCTTC", "PBM E-score": 0.358}, {"sequence": "CAGGAAGC", "PBM E-score": 0.434}, {"sequence": "GACGGCGC", "PBM E-score": -0.0687}, {"sequence": "GAGCGTGC", "PBM E-score": -0.1}, {"sequence": "CAAAATTC", "PBM E-score": 0.306}, {"sequence": "GAGTTCCA", "PBM E-score": 0.123}, {"sequence": "CATTGAAC", "PBM E-score": 0.0331}, {"sequence": "GATAACCC", "PBM E-score": -0.017}, {"sequence": "CCACCGCG", "PBM E-score": -0.0592}, {"sequence": "ACGGCGCA", "PBM E-score": -0.265}, {"sequence": "AATTACAG", "PBM E-score": 0.283}, {"sequence": "ATCCAAAC", "PBM E-score": -0.03}, {"sequence": "GGCGTCCA", "PBM E-score": 0.436}, {"sequence": "CCGGCATC", "PBM E-score": 0.38}, {"sequence": "GATGGAAA", "PBM E-score": 0.029}, {"sequence": "AAATTGGT", "PBM E-score": 0.226}, {"sequence": "CAATGGGG", "PBM E-score": 0.00495}, {"sequence": "TACTTCCA", "PBM E-score": 0.121}, {"sequence": "GCGGGAGA", "PBM E-score": -0.277}, {"sequence": "ACACGCAC", "PBM E-score": 0.0159}, {"sequence": "CTAAACGA", "PBM E-score": -0.00769}, {"sequence": "GCTGCGTA", "PBM E-score": 0.286}, {"sequence": "CTAGGGTC", "PBM E-score": 0.00957}, {"sequence": "ATAAGTGA", "PBM E-score": -0.119}, {"sequence": "GAATTTCC", "PBM E-score": 0.082}, {"sequence": "TCCTGTAA", "PBM E-score": 0.354}, {"sequence": "GAGTCCCA", "PBM E-score": 0.313}, {"sequence": "GCGGAACA", "PBM E-score": -0.172}, {"sequence": "ACCGGAAC", "PBM E-score": 0.203}, {"sequence": "AAGCAGGT", "PBM E-score": 0.161}, {"sequence": "CAGGCTTC", "PBM E-score": 0.213}, {"sequence": "AACGCAGC", "PBM E-score": 0.0364}, {"sequence": "AGCGAGCA", "PBM E-score": -0.108}, {"sequence": "GGCAGCAC", "PBM E-score": -0.0566}, {"sequence": "AGACGAAG", "PBM E-score": 0.335}, {"sequence": "ACCACAAA", "PBM E-score": 0.236}, {"sequence": "CTAACCAG", "PBM E-score": 0.0668}, {"sequence": "ATAGCATC", "PBM E-score": 0.0848}, {"sequence": "AGGAATAC", "PBM E-score": 0.0815}, {"sequence": "CGGGAGCA", "PBM E-score": -0.109}, {"sequence": "ACGAAGAT", "PBM E-score": 0.00119}, {"sequence": "AGGGAAAA", "PBM E-score": 0.108}, {"sequence": "GAACCGGA", "PBM E-score": 0.183}, {"sequence": "AGCGTCTA", "PBM E-score": 0.307}, {"sequence": "ATCCTACG", "PBM E-score": -0.00941}, {"sequence": "ATTGAAGA", "PBM E-score": 0.0516}, {"sequence": "CAGCCCTC", "PBM E-score": -0.0883}, {"sequence": "GCCACTTA", "PBM E-score": 0.184}, {"sequence": "AACTGATC", "PBM E-score": -0.114}, {"sequence": "CGCGCCGA", "PBM E-score": 0.0709}, {"sequence": "CCAGCTGG", "PBM E-score": 0.157}, {"sequence": "GCCGAGTA", "PBM E-score": 0.115}, {"sequence": "AGGACGCA", "PBM E-score": 0.0414}, {"sequence": "GAGAAGCC", "PBM E-score": 0.395}, {"sequence": "CTTCCAGA", "PBM E-score": 0.341}, {"sequence": "GAAAACGC", "PBM E-score": -0.167}, {"sequence": "CCCGAATA", "PBM E-score": 0.334}, {"sequence": "AAAATTGG", "PBM E-score": 0.316}, {"sequence": "ATCAGCGG", "PBM E-score": 0.00888}, {"sequence": "CTGGCAGC", "PBM E-score": 0.386}, {"sequence": "ATGAACAC", "PBM E-score": 0.0906}, {"sequence": "CATACTTA", "PBM E-score": 0.0988}, {"sequence": "TAGAAGAA", "PBM E-score": 0.352}, {"sequence": "GACCATCC", "PBM E-score": -0.0793}, {"sequence": "TGAACCCA", "PBM E-score": 0.0317}, {"sequence": "GGATGCTA", "PBM E-score": 0.44}, {"sequence": "TAGAACCA", "PBM E-score": 0.0906}, {"sequence": "CAACGCCC", "PBM E-score": 0.0625}, {"sequence": "AGGATTCA", "PBM E-score": -0.164}, {"sequence": "AGCAGCCT", "PBM E-score": 0.369}, {"sequence": "AGGGTCGG", "PBM E-score": -0.133}, {"sequence": "AGGAAGCG", "PBM E-score": 0.354}, {"sequence": "AATCAGAC", "PBM E-score": 0.0464}, {"sequence": "GCGTCCCC", "PBM E-score": 0.304}]}]}
